Assay outcomes deposited in PubChem BioAssay by several laboratories.
SENP6 block: SENP6 protease inhibitors, primary screen, biochemical, luminescence, uHTS; 330,000 tested, 1.8% active; Recombinant SENP6 catalytic domain, aminoluciferin luminescence; inhibition, % at 10 µM;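 active = inhibition above about 50% at the single tested dose, limit read from the data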;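 also: plate controls were DMSO wells with enzyme for no effect and DMSO wells lacking enzyme for full effect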
SENP8 block-1: human SENP8 protease inhibitors, primary screen, biochemical, fluorescence, Nedd8 protein substrate, uHTS. Sentrin-specific protease 8 (Homo sapiens), Q96LD8. 360,000 tested, 0.64% active. inhibition, % at 20 µM. AID 602440, 2012. recombinant SENP8; in the data active = inhibition mostly above about 40%, no sharp cut-off; inactive = mostly below about 27%
Target sequence (Q96LD8 whole entry, looked up): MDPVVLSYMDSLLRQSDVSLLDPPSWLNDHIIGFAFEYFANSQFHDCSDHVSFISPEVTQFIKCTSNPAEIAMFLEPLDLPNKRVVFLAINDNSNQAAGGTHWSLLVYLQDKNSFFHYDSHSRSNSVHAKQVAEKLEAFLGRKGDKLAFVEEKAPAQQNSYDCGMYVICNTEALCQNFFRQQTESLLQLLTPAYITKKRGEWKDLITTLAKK
SENP7 inh: SENP7 protease inhibitors, primary screen, biochemical, luminescence, uHTS; inhibition, % at 5 µM; Sentrin-specific protease 7 (Homo sapiens), Q9BQF6; 330,000 tested, 1.5% active; recombinant SENP7, Z-RLRGG-aminoluciferin luminescence, 40 min; AID 434973, 2010;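 active = inhibition above about 50% at the single test dose, limit read from the data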;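 also: plate controls were DMSO with enzyme for no effect and no enzyme buffer wells for full effect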
Target sequence (Q9BQF6 706-1050 limits assumed): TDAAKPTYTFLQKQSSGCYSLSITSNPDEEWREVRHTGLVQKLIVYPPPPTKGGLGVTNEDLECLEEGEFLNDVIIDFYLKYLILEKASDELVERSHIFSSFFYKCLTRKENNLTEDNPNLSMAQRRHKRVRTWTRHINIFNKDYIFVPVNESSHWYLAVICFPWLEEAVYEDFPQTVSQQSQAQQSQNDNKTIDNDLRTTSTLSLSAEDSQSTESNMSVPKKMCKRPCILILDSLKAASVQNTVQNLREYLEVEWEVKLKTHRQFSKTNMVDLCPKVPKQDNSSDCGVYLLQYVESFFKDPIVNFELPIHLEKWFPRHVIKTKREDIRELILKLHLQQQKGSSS
SENP8 block-2: SENP8 protease inhibitors, primary screen, biochemical, luminescence | Sentrin-specific protease 8 (Homo sapiens), Q96LD8 | purified SENP8, Z-RLRGG-aminoluciferin cleavage | inhibition, % at 10 µM | 330,000 tested, 1.2% active; in the data active = inhibition above about 50%
LGR2 antag: inhibitors of bursicon-induced LGR2 CRE-luciferase signal, primary screen, cell-based, HEK293, CRE-luciferase reporter, bursicon stimulation | bursicon-stimulated, 4 h | Drosophila bursicon receptor LGR2 (rickets) | 380,000 tested, 0.35% active | inhibition, % at 9.99 µM;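 active = drop in luminescence signal, shown as inhibition above about 50% in the replicate tests, limit read from the data, passing the limit was not always enough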;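 also: agonist challenge used bursicon conditioned medium at about half maximal strength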
HSP90 inh: HSP90 inhibitors, primary screen, cell lysate, luminescence; inhibition, % at 5.6 µM; 290,000 tested, 0.91% active; Rabbit reticulocyte lysate, luciferase refolding luminescence, 3 h; Heat shock protein HSP 90 (rabbit reticulocyte lysate; luciferase refolding);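 active = inhibition above the screen-wide mean plus 3 SD, computed separately per campaign, cut at about 16% in these data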;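 also: 0% = DMSO wells and 100% = 60 µM geldanamycin wells; inhibitors lower the luminescence because luciferase stays unfolded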
SENP8 confirm: SENP8 protease inhibitors, retest, confirmation, biochemical, luminescence, single concentration | shares compounds with SENP7 inh | 6,200 tested, 40% active | AID 488912, 2010 | Recombinant SENP8, Z-RLRGG-aminoluciferin luminescence, 60 min | inhibition, % at 12.5 µM;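 active = mean inhibition across replicates above about 50%, limit read from the data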
SENP6 conf: SENP6 protease inhibitors, confirmation, biochemical, luminescence, single concentration | shares compounds with SENP7 inh | recombinant SENP6, Z-RLRGG-aminoluciferin luminescence | inhibition, % at 12.5 µM | 6,200 tested, 58% active | AID 488915, 2010
SENP7 conf: SENP7 protease inhibitors, retest, confirmation, biochemical, luminescence, single concentration. shares compounds with SENP7 inh. recombinant SENP7, Z-RLRGG-aminoluciferin luminescence, 40 min. inhibition, % at 12.5 µM. 6,200 tested, 69% active. AID 488917, 2010
Casp3 SENP sel: caspase-3 protease inhibitors, confirmation, selectivity assay for SENP inhibitor project, biochemical, single concentration. shares compounds with SENP7 inh. purified caspase-3, Z-DEVD-aminoluciferin luminescence, 60 min. inhibition, % at 12.5 µM. 6,200 tested, 60% active. AID 488918, 2010;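 active = mean inhibition above about 50%, limit read from the data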;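 also: plate controls were enzyme with DMSO for no effect and wells without caspase-3 for full effect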
SENP luc ctr: counter-screen for SENP inhibitors: luminescence interference. Pre-incubated SENP8/Z-RLRGG-aminoluciferin, luciferase luminescence interference. inhibition, % at 12.5 µM. shares compounds with SENP7 inh. 6,200 tested, 39% active;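 active = mean inhibition above about 50% when retested at one dose, limit read from the data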;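 also: plate controls were DMSO wells with completed reaction for no effect and substrate without enzyme for full effect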
* = called active by the depositor. This is a sample that favours compounds with a hit; in the whole collection about 2.3% have one here.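 The calls were made as follows, unless noted: active = mean inhibition above about 50% in the one-dose retest (limit read from the data); inactive = the rest.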

`O=C(/C=C/c1ccc(Cl)c([N+](=O)[O-])c1)Nc1ccc(NC(=O)c2ccco2)cc1` gave SENP8 block-1 14, LGR2 antag -27 and HSP90 inh 1.
`COc1ccc(-c2cc(C(F)(F)F)c3c(N)c(C(=O)NCCSC)sc3n2)cc1` gave SENP6 block 14, SENP8 block-1 -487, SENP7 inh 2, SENP8 block-2 16, LGR2 antag -5 and HSP90 inh -1.
`O=C(CNC(=O)c1ccccc1)Nc1ccsc1C(=O)O` gave SENP6 block -7, SENP8 block-1 2, SENP7 inh 2, SENP8 block-2 0, LGR2 antag 8 and HSP90 inh 0.
For CCCC(=O)N1CCC2(CC1)CN(C(=O)COC)[C@@H](CO)c1c2c2ccc(OC)cc2n1C the results were LGR2 antag -19.
For Cc1ccc(-c2nnc(COC(=O)c3cccs3)o2)cc1 the results were SENP6 block 78*, SENP8 block-1 -2, SENP7 inh 72*, SENP8 block-2 71*, LGR2 antag -27, HSP90 inh -2, SENP8 confirm 80*, SENP6 conf 78*, SENP7 conf 94*, Casp3 SENP sel 78* and SENP luc ctr 69*.
`COc1cccc2sc3ccc(C#CC4(O)CCCCC4)cc3c(=O)c12` gave SENP6 block 93*, SENP8 block-1 -320, SENP7 inh 88*, SENP8 block-2 89*, LGR2 antag -50, HSP90 inh 8, SENP8 confirm 91*, SENP6 conf 95*, SENP7 conf 100*, Casp3 SENP sel 82* and SENP luc ctr 46.
Cn1c(N=Nc2ccccc2)nc2ccccc21 was read as SENP6 block -4, SENP8 block-1 66*, SENP7 inh 101*, SENP8 block-2 97*, HSP90 inh 42*, SENP8 confirm -16, SENP6 conf 99*, SENP7 conf 103*, Casp3 SENP sel 94* and SENP luc ctr 97*.
Screening C(=N\NC1=Nc2cccc3cccc1c23)/c1ccccc1 returned SENP6 block 62*, SENP8 block-1 27, SENP7 inh 48, SENP8 block-2 33, LGR2 antag -31, HSP90 inh -1, SENP8 confirm 28, SENP6 conf 26, SENP7 conf 83*, Casp3 SENP sel 35 and SENP luc ctr 13.
For O=S(=O)(Cc1ccccc1)N1C[C@@H]2N[C@H](C1)C2c1ccc(-c2ccccc2)cc1 (stereo partly drawn) the results were LGR2 antag -6.
Screening O=C(Nc1ccccc1)c1cc2ccc3ccccc3c2s1 returned SENP6 block 17, SENP8 block-1 -7, SENP7 inh 69*, SENP8 block-2 0, LGR2 antag -74, HSP90 inh -1, SENP8 confirm -6, SENP6 conf 9, SENP7 conf 2, Casp3 SENP sel 34 and SENP luc ctr 8.
Screening O=Cc1ccccc1OCc1ccc2c(c1)OCO2 returned SENP6 block 97*, SENP8 block-1 13, SENP7 inh 92*, SENP8 block-2 91*, LGR2 antag 7, HSP90 inh -3, SENP8 confirm 96*, SENP6 conf 97*, SENP7 conf 101*, Casp3 SENP sel 95* and SENP luc ctr 90*.
`CC1=NN(C(N)=S)C(=O)C1N=Nc1cccc(C(=O)O)c1` (stereo not drawn) gave SENP6 block 93*, SENP8 block-1 27, SENP7 inh 91*, SENP8 block-2 85*, LGR2 antag 61*, HSP90 inh 13, SENP8 confirm 92*, SENP6 conf 92*, SENP7 conf 100*, Casp3 SENP sel 84* and SENP luc ctr 47.
`O=C(c1ccco1)N1CCN(c2ccc([N+](=O)[O-])cc2F)CC1` gave SENP6 block -17, SENP8 block-1 16, SENP7 inh -5, SENP8 block-2 0, LGR2 antag -12 and HSP90 inh -1.
Screening Cc1ccc(-c2nnc(-c3cccs3)o2)cc1 returned SENP6 block 24, SENP8 block-1 -339, SENP7 inh 81*, SENP8 block-2 68*, LGR2 antag -11, HSP90 inh 7, SENP8 confirm 72*, SENP6 conf 87*, SENP7 conf 99*, Casp3 SENP sel 86* and SENP luc ctr 43.
CC(=N\Nc1ccccc1)/C(=N/O)C(=O)Nc1ccccc1 was read as SENP6 block 5, SENP8 block-1 9, SENP7 inh 2, SENP8 block-2 -2 and HSP90 inh -3.
Cc1ccc(S(=O)(=O)Nc2ccc3c(c2)C(=O)N([C@@H](C)CO)C[C@@H](C)[C@@H](CN(C)C(=O)C2CCCCC2)OCCCC[C@@H](C)O3)cc1 was read as LGR2 antag -8.
Screening C[C@H](CO)N1C[C@H](C)[C@H](CN(C)C(=O)c2ccccc2F)Oc2ncc(-c3cncnc3)cc2C1=O returned LGR2 antag -13.
`O=C(N[C@H]1CC[C@@H](CCNS(=O)(=O)c2ccc(Cl)cc2)O[C@H]1CO)c1ccccn1` gave LGR2 antag 8.
Screening COc1cc(C(=O)Nc2nc3ccccc3[nH]2)ccc1OC(F)F returned SENP6 block 39, SENP8 block-1 -24, SENP7 inh 25, SENP8 block-2 4, LGR2 antag -80 and HSP90 inh -1.
For COc1ccc(NC(=O)Nc2cccc3c2O[C@@H](CN(C)Cc2ccc4c(c2)OCO4)[C@H](C)CN([C@H](C)CO)C3=O)cc1 the results were LGR2 antag -10.
`Cc1ccc(O)c(CNc2cccc3cccnc23)c1` gave SENP6 block -4, SENP8 block-1 -8, SENP7 inh 65*, SENP8 block-2 84*, LGR2 antag 13, HSP90 inh 1, SENP8 confirm -2, SENP6 conf 21, SENP7 conf 16, Casp3 SENP sel 5 and SENP luc ctr 4.
